Compound activity deposited in PubChem by several laboratories.
Most compounds without a hit are left out; they make up all but 4.9% or so of the library.
Calb FLC: affects C. albicans growth with fluconazole. AID 1979. growth inhibition, % (no concentration beside the values). actives 0.57% (n = 300,000). C. albicans CaCi-2 (fluconazole-resistant clinical isolate) + fluconazole, Alamar Blue growth, 48 h;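 active = growth inhibition above about 58% in most replicates, limit read from the data, passing the limit was not always enough; inconclusive = exactly half the replicates above a set limit; inactive = most replicates below a set limit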;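 also: all wells also contain fluconazole at 8 µg/ml as a sub-toxic cotreatment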
PP1 counter: blocks human PP1-alpha phosphatase, a PP5 counter-screen | purified PP1alpha, OMFP fluorescence | actives 0.9% (n = 320,000) | P62136 | inhibition, % at 6.7 µM;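 active = inhibition above the mean inhibition of all tested compounds plus 3 SD, computed separately for each screening campaign, cut at about 15% in these data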
PP5 primary: inhibitors of human protein phosphatase 5 (PP5). P53041. purified PP5c, OMFP substrate fluorescence. inhibition, % at 6.7 µM. AID 1987. actives 0.18% (n = 320,000);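 active = inhibition above the campaign's mean inhibition across all tested compounds plus 3 SD, cut at about 9.5% in these data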
CSC inhib: blocks cancer stem cells. cancer stem cell-like cells viability, luminescence. inhibition, % at 7.5 µM. AID 2717. actives 1.1% (n = 300,000); in the data active = inhibition above about 75%; inconclusive = no clear call, values can overlap the other calls; tested in HMLE shEcad cells
Beta cell apopt: beta cell apoptosis inhibition | actives 0.8% (n = 300,000) | INS-1E cytokine-induced death, ATP luminescence, 48 h; percent of positive-control rescue, neutral wells zero | protection from apoptosis, % (test concentration not listed);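 active = Every replicate reaches about 75%, or at least half do and their mean reaches it too, limit read from the data; inconclusive = At least half of replicates reach the limit but their mean does not; inactive = Under half of replicates reach the limit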;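 also: higher means more ATP so stronger rescue from cytokine killing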
Mdm2 MdmX PPI: human Mdm2/MdmX binding inhibition. AID 485346. O15151+Q00987. actives 3% (n = 330,000). inhibition, % at 8 µM. SaOS-2 split-luciferase Mdm2/MdmX complementation, luminescence;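 active = inhibition of at least 50% at 8 µM in the primary screen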
Target sequence (O15151 whole entry, looked up): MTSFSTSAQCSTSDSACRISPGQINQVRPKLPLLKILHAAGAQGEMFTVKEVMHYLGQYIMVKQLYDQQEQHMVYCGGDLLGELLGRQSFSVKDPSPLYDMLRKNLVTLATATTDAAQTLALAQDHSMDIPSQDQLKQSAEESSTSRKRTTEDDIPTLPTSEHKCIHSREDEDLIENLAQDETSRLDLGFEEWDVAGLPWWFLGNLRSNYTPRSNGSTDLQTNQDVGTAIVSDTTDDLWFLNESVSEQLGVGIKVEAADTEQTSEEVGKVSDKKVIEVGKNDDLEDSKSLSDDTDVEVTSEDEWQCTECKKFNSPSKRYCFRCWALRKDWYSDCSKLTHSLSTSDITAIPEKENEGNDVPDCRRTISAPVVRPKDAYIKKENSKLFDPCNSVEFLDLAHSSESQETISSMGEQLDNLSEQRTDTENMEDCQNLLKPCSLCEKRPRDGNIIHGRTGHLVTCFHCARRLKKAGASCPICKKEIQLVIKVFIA
Target sequence (Q00987 whole entry, looked up): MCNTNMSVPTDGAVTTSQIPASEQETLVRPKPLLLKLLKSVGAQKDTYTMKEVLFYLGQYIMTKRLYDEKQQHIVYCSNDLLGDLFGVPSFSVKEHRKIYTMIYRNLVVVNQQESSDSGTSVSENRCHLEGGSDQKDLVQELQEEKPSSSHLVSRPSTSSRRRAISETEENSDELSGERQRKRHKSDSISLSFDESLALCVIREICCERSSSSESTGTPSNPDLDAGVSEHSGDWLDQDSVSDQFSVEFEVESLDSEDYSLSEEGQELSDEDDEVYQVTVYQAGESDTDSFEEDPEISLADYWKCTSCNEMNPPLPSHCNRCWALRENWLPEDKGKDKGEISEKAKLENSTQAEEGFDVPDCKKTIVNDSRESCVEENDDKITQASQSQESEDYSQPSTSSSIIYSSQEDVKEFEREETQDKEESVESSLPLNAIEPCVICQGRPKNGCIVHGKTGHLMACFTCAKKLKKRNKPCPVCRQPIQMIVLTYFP
Mdm2 MdmX conf: confirmation of human Mdm2/MdmX interaction inhibitors; actives 55% (n = 10,000); Mdm2-MdmX binding, luminescent assay; shares compounds with Mdm2 MdmX PPI; inhibition, % at 8 µM; in the data active = inhibition above about 40%
Full FLuc ctr: counter-screen for Mdm2/MdmX inhibitors: full-length luciferase; shares compounds with Mdm2 MdmX PPI; SaOS-2 full-length luciferase counterscreen, luminescence; inhibition, % at 8 µM; actives 77% (n = 6,200); AID 504607;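 active = mean inhibition at 8 µM reaching about 37%, which flags the compound as non-specific, limit read from the data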;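 also: p53-null SaOS-2 cells with luciferase driven by a doxycycline-inducible promoter; compound on cells about two nights before reading with doxycycline added after day one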
Of the large screens only hits and unclear results are named; the others gave an inactive call (follow-up assays come after a bar, where shown).

CCOc1ccc(CNC(=O)Cn2c(=O)c3cccn3c3ccccc32)cc1	Mdm2 MdmX PPI 55 | Mdm2 MdmX conf inactive
CCOc1ccc(NC2OCC(O)C(O)C2O)c([N+](=O)[O-])c1 (stereo not drawn)	none
COc1ccc(-n2nc(C#N)c(Cl)cc2=O)cc1	Mdm2 MdmX PPI 100 (no result: Calb FLC, PP1 counter, PP5 primary, CSC inhib, Beta cell apopt) | Mdm2 MdmX conf 100 | Full FLuc ctr 53
Cc1[nH]c2ccc(C(=O)N3CCN(c4ccccc4Cl)CC3)cc2c1C	none (no result: Calb FLC)
COc1cccc(NC(=O)Cn2nnc(C(=O)Nc3ccccc3)c2N)c1	none
Nc1ncc(-c2nnnn2-c2ccc(Cl)cc2)c(-c2ccc(Cl)cc2)n1	Mdm2 MdmX PPI 57 | Mdm2 MdmX conf 68 | Full FLuc ctr 46
O=C(Nc1ccc2c(c1)S(=O)(=O)N=C1CCCCCN12)c1ccccc1Cl	none
CCOc1ccc(N(CC(=O)Nc2ccccc2OC)S(=O)(=O)c2ccccc2)cc1	Mdm2 MdmX PPI 58 (no result: PP1 counter, PP5 primary) | Mdm2 MdmX conf 63 | Full FLuc ctr 79
COc1cccc(/C=N/NC(=O)c2cc3c(OC)ccc(OC)c3[nH]2)c1O	PP1 counter 16, CSC inhib 103, Beta cell apopt 86, Mdm2 MdmX PPI 62 | Mdm2 MdmX conf 63 | Full FLuc ctr 38
CCc1nc(Nc2ccncc2)c2oc3ccccc3c2n1	Calb FLC 84.5, Mdm2 MdmX PPI 63.2 | Mdm2 MdmX conf 78.6 | Full FLuc ctr inactive
COc1ccc(-c2cc(C(=O)Nc3sc4c(c3C#N)CCCC4)c3ccccc3n2)cc1	none (no result: Calb FLC, Mdm2 MdmX PPI)
CCN(CC)C(=O)CSc1nc2ccccc2c(=O)n1-c1cccc(OC)c1	none
CCOC(=O)N1CCN=C1SCc1ccc(Cl)c(Cl)c1	none
Cc1ccc2c(c1)N(CC(=O)N1CCCC1)C(=O)CO2	none
FC(F)(F)c1cc(C(F)(F)F)c2ccc(N3CCN(c4ncccn4)CC3)nc2n1	Mdm2 MdmX PPI 58 | Mdm2 MdmX conf inactive
COc1cc2c(cc1NC(=O)CSc1nnnn1-c1ccccc1)oc1ccccc12	Mdm2 MdmX PPI 71 | Mdm2 MdmX conf inactive
O=C(ONC1=NCCCCC1)c1ccc(Cl)cc1	Mdm2 MdmX PPI 70 | Mdm2 MdmX conf inactive
COc1ccc([N+](=O)[O-])c(S(=O)(=O)c2ccccc2)n1	Beta cell apopt 94, Mdm2 MdmX PPI 99 | Mdm2 MdmX conf 98 | Full FLuc ctr 52
Cc1cc(=O)[nH]c2c1cnn2Cc1ccccc1	none
CC(C)(C)OC(=O)N[C@@H](Cc1ccccc1)c1nnc(S(=O)(=O)Cc2ccccc2)o1	CSC inhib 131, Mdm2 MdmX PPI 100 (no result: Calb FLC) | Mdm2 MdmX conf 70 | Full FLuc ctr inactive
CCn1nc(C(=O)NNC(=O)c2ccccc2)c2ccccc2c1=O	none (no result: Calb FLC, CSC inhib)
COc1ccc(-c2coc3cc4oc(=O)cc(C)c4cc23)cc1F	Mdm2 MdmX PPI 71 | Mdm2 MdmX conf 46 | Full FLuc ctr 105
COC(=O)c1nn(-c2ccc(OC)cc2)c(=O)cc1O	none
CC(C)(C)n1nc(-c2ccc(F)cc2)c2c(N)ncnc21	Mdm2 MdmX PPI 59 | Mdm2 MdmX conf 55 | Full FLuc ctr 50
COCCn1c(=NC(=O)CCS(=O)(=O)c2ccccc2)sc2ccccc21	none
Cc1ccc2[nH]c(=O)c(COC(=O)c3cccs3)cc2c1	Mdm2 MdmX PPI 51 (no result: CSC inhib) | Mdm2 MdmX conf inactive
O=C(c1ccc(C#CC2(O)CCCCC2)cc1)N1CCN(Cc2ccccc2)CC1	none
Cc1ccnc(NC(=O)Cc2ccc([N+](=O)[O-])cc2)c1	none (no result: CSC inhib)
Cc1csc(NC(=O)Cc2coc3cc(C)c(C(C)C)cc23)n1	Mdm2 MdmX PPI 80 (no result: CSC inhib) | Mdm2 MdmX conf 69 | Full FLuc ctr 57
Cc1ccc(NC(=O)c2cccc(S(=O)(=O)N3CCc4ccccc4C3)c2)nc1	none
COC(=O)/C=C/C(=O)Nc1cccc(C(F)(F)F)c1	none
CCOC(=O)C1=C(C)N=C2c3ccccc3C(=O)C2C1c1ccc(Cl)cc1 (stereo not drawn)	Mdm2 MdmX PPI 50.9 | Mdm2 MdmX conf inactive
COc1ccc(C2=NNC(=Nc3cc(S(=O)(=O)N(C)C)ccc3C)SC2)c(OC)c1	Beta cell apopt 103, Mdm2 MdmX PPI 67 | Mdm2 MdmX conf 50 | Full FLuc ctr 54
Nc1nnc(SCC(=O)NC2CCCCC2)s1	none
O=c1[nH]c(=O)n(Cc2ccccc2)c2nc(-c3ccco3)cc(C(F)(F)F)c12	Mdm2 MdmX PPI 53 | Mdm2 MdmX conf inactive
O=C(NCc1ccccc1)Nc1cccn(Cc2c(F)cccc2Cl)c1=O	Mdm2 MdmX PPI 56 | Mdm2 MdmX conf 43 | Full FLuc ctr 73
O=C(CCCN1C(=O)/C(=C/c2ccccc2)SC1=S)Nc1ccccc1O	Mdm2 MdmX PPI 95 (no result: Beta cell apopt) | Mdm2 MdmX conf 88 | Full FLuc ctr inactive
CC(C)CN(C(=O)c1cccc(S(=O)(=O)N2CCN(Cc3ccccc3)CC2)c1)C1CCS(=O)(=O)C1 (stereo not drawn)	none
CC(C)NC(=O)CN1C(=O)c2ccccc2S1(=O)=O	none
CN(C)CCCN(C(=O)c1cc2cc([N+](=O)[O-])ccc2s1)c1nc2cc3c(cc2s1)OCCO3	Mdm2 MdmX PPI 96.8 (no result: Beta cell apopt) | Mdm2 MdmX conf 65.1 | Full FLuc ctr 77.2
CCc1nnc(NC(=O)CN2CCN(c3ccccc3F)CC2)s1	none
Cc1ccc(Cl)c(OC(=O)c2nn(C(C)C)c(=O)c3ccccc23)c1	none
Cc1nc2scc(-c3ccccc3)c2c(=O)n1N=C1C=CC(=O)C=C1	Mdm2 MdmX PPI 69.6 (no result: PP1 counter, PP5 primary, CSC inhib, Beta cell apopt) | Mdm2 MdmX conf 41.8 | Full FLuc ctr inactive
O=S(=O)(c1ccccc1)c1nnn2c1nc(NC1CCN(Cc3ccccc3)CC1)c1ccccc12	Mdm2 MdmX PPI 54 | Mdm2 MdmX conf inactive
CN1CCN(c2ccc(S(=O)(=O)N3CCCCC3)cc2NC(=O)c2ccc(F)cc2F)CC1	none
COc1cc(C(=O)NCC2CCCO2)ccc1OCc1ccccc1Cl (stereo not drawn)	none
O=C(/C=C/c1ccccc1)NC(NC(=S)Nc1cc(Cl)ccc1Cl)C(Cl)(Cl)Cl (stereo not drawn)	CSC inhib inconclusive, Mdm2 MdmX PPI 89 | Mdm2 MdmX conf 87 | Full FLuc ctr inactive
Cc1c(C)c2ccc(OCC(=O)Nc3ccccn3)c(C)c2oc1=O	Mdm2 MdmX PPI 88 | Mdm2 MdmX conf 90 | Full FLuc ctr 52
Fc1ccc(Nc2nnc(C(F)(F)F)s2)cc1Cl	Mdm2 MdmX PPI 73 | Mdm2 MdmX conf 68 | Full FLuc ctr 57
COc1ccc(C(=O)CC(Nc2ccc([N+](=O)[O-])cc2)c2ccc(Cl)cc2)cc1 (stereo not drawn)	Mdm2 MdmX PPI 53 | Mdm2 MdmX conf inactive
CCN1C(=O)[C@H]2[C@@H](c3ccc(C)cc3)N3C(=O)N(c4ccc(C(F)(F)F)cc4)C(=O)[C@@]3(Cc3ccccc3)[C@H]2C1=O	none
